Test systems include DU-145 prostate; K-562 leukemia; MALME-3M melanoma; MDA-MB-231 breast; RXF 393 renal; SF-268 CNS; SF-295 CNS; SF-539 CNS; UACC-257 melanoma; M14 melanoma; HCT-15 colon; HT29 colon; SNB-19 CNS; PC-3 prostate; SK-MEL-5 melanoma; UACC-62 melanoma; LOX IMVI melanoma; SK-MEL-28 melanoma; U251 CNS; SNB-75 CNS.
Holding throughout (assay): NCI-60 one-dose screen, 48 h (100 = growth as untreated, 0 = no growth, -100 = all killed)
Holding throughout (conditions): 10 µM unless noted

The structures appear in SMILES notation. Compounds without any hit were thinned out: in the full panel of roughly 83,000, 20% have a hit.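 Each cell line was grown in a 96-well plate and treated with one concentration of compound for 48 hours. Values below 10 were considered active.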 Values without a mark were called inactive. Activity calls are given as the source filed them.

Take `C(=N\Nc1ccccn1)/c1ccccn1`: the growth with DU-145 prostate is 9.51% (active); in the assay on K-562 leukemia it was 19.3%; in the assay with MALME-3M melanoma, -2.58% (active); in the assay with MDA-MB-231 breast, 47.6%; in the assay with RXF 393 renal, 17%; in the assay on SF-268 CNS, -0.109% (active). Besides, the growth was 21.7% in the assay with SF-295 CNS; 7.48% (active) in the assay with SF-539 CNS; -18.9% (active) in the assay with UACC-257 melanoma; -35.8% (active) in the assay with M14 melanoma; 42.7% with HCT-15 colon; 19% in the assay with HT29 colon. In addition, the growth was 40.4% in the assay on SNB-19 CNS; 63.5% in the assay on PC-3 prostate; -4.55% (active) in the assay on SK-MEL-5 melanoma; 2.66% (active) in the assay with UACC-62 melanoma; -11.6% (active) with LOX IMVI melanoma; 34.8% in the assay on SK-MEL-28 melanoma.

Turning to `CC[C@@H](C)OC(=O)c1nn(C(C)=O)c2ccccc12`, the growth in the assay on DU-145 prostate was 107%; with K-562 leukemia, 112%; in the assay with MALME-3M melanoma, 109%; with MDA-MB-231 breast, 98.8%; in the assay on RXF 393 renal, 99.4%; in the assay on SF-268 CNS, 104%. For the same compound, the growth with SF-295 CNS is 93.1%; with SF-539 CNS it was 105%; with UACC-257 melanoma, 101%; in the assay with M14 melanoma, 102%; in the assay on HCT-15 colon, 89.9%; with HT29 colon, 107%. Also, the growth in the assay on SNB-19 CNS was 100%; with U251 CNS, 99.4%; in the assay on PC-3 prostate, 103%; with SK-MEL-5 melanoma, 94.1%; in the assay on UACC-62 melanoma, 99.2%; with LOX IMVI melanoma it was 95.6%. Moreover, the growth in the assay on SK-MEL-28 melanoma is 114%.

`CC(=O)OC1Oc2cc(C)c(C)cc2-c2oc(=O)c(-c3cc4ccc(N(C)C)cc4oc3=O)cc21` (stereo not drawn): the growth in the assay on DU-145 prostate is 85.8%; with K-562 leukemia, 11.4%; in the assay with MALME-3M melanoma it was 68.1%; in the assay with MDA-MB-231 breast, 75.8%; in the assay on RXF 393 renal, 45.9%; in the assay with SF-268 CNS, 84.8%. Further, the growth with SF-295 CNS was 54.9%; with SF-539 CNS, 81.4%; in the assay with UACC-257 melanoma it was 73.4%; in the assay with HCT-15 colon, 100%; in the assay with HT29 colon, 100%; with SNB-75 CNS, 69%. Besides, the growth with U251 CNS was 115%; with PC-3 prostate, 61.9%; in the assay with SK-MEL-5 melanoma, 49.8%; in the assay with UACC-62 melanoma, 61.6%; in the assay on LOX IMVI melanoma it was 101%; in the assay with SK-MEL-28 melanoma, 115%.

Take `COc1ccc(-c2nn(-c3ccccc3)cc2/C=C/C(=O)OCc2cn(-c3ccc(F)c(Cl)c3)nn2)cc1`: the growth in the assay with DU-145 prostate is 97.2%; with K-562 leukemia, 69.7%; in the assay with MALME-3M melanoma, 59%; with MDA-MB-231 breast, 56.9%; in the assay with RXF 393 renal it was 68.4%; with SF-268 CNS it was 77.4%. For the same compound, the growth in the assay with SF-295 CNS is 97.3%; in the assay on SF-539 CNS, 98.7%; in the assay on UACC-257 melanoma it was 92.9%; in the assay on M14 melanoma it was 97.6%; in the assay on HCT-15 colon it was 88.5%; in the assay with HT29 colon it was 103%. Moreover, the growth in the assay on SNB-19 CNS was 85%; in the assay on PC-3 prostate, 60.5%; with SK-MEL-5 melanoma, 83.3%; in the assay with UACC-62 melanoma, 80%; in the assay on LOX IMVI melanoma it was 78.9%; in the assay on SK-MEL-28 melanoma, 115%.

As to `CC[C@H](Nc1ncnc(N)c1C(N)=O)c1nc2cccc(NCc3ccc(C(=O)NO)cc3)c2c(=O)n1-c1ccccc1`, the growth with DU-145 prostate is 97.6%; in the assay with K-562 leukemia, 55.6%; in the assay on MALME-3M melanoma, 67.2%; in the assay on MDA-MB-231 breast, 83.8%; in the assay with RXF 393 renal, 55.2%; in the assay with SF-268 CNS, 90.1%. Further, the growth with SF-295 CNS is 93.2%; in the assay with SF-539 CNS, 75.1%; with UACC-257 melanoma, 63.4%; in the assay with M14 melanoma, 95.9%; in the assay on HCT-15 colon, 105%; in the assay on HT29 colon, 88.7%. In addition, the growth is 68.2% with SNB-19 CNS; 52.9% in the assay on U251 CNS; 92.1% with PC-3 prostate; 87.9% with SK-MEL-5 melanoma; 63.3% with UACC-62 melanoma; 103% in the assay on LOX IMVI melanoma. In addition, the growth in the assay on SK-MEL-28 melanoma was 69.2%.

In the case of `Cc1nc2sc(C(=O)Nc3cccc4c3OCCO4)c(N)c2cc1C(C)O` (stereo not drawn), the growth in the assay on DU-145 prostate is 47.7%; with K-562 leukemia, 13.3%; in the assay with MALME-3M melanoma, 47.1%; in the assay with MDA-MB-231 breast, 39.9%; in the assay with RXF 393 renal, -5.15% (active); in the assay on SF-268 CNS, 49.9%. Moreover, the growth in the assay with SF-295 CNS was 10.9%; with SF-539 CNS, 4.07% (active); in the assay with UACC-257 melanoma it was 55.7%; with M14 melanoma, 37.5%; in the assay on HCT-15 colon, 21.4%; in the assay on HT29 colon it was 3.68% (active). For the same compound, the growth in the assay with SNB-19 CNS is 34.3%; in the assay with U251 CNS, 28.7%; in the assay on PC-3 prostate, 32.6%; in the assay on SK-MEL-5 melanoma, 29.7%; in the assay on UACC-62 melanoma, 22%; in the assay on LOX IMVI melanoma, 33%. Moreover, in the assay with SK-MEL-28 melanoma, the growth is 66.6%.

Consider `Nc1cc(O)cc2cccnc12`, for which the growth in the assay on DU-145 prostate is 107%; with K-562 leukemia, 88%; with MALME-3M melanoma, 89.8%; in the assay on MDA-MB-231 breast it was 78.5%; in the assay on RXF 393 renal, 135%; with SF-268 CNS, 107%. Also, the growth with SF-295 CNS was 95.4%; in the assay with SF-539 CNS it was 101%; in the assay on UACC-257 melanoma, 91.2%; with M14 melanoma it was 83.8%; in the assay with HCT-15 colon it was 110%; in the assay with HT29 colon, 106%. Further, the growth in the assay with SNB-19 CNS was 79.4%; in the assay with PC-3 prostate, 78.7%; in the assay with SK-MEL-5 melanoma, 72.4%; in the assay with UACC-62 melanoma, 89.5%; in the assay on LOX IMVI melanoma, 51.2%; in the assay on SK-MEL-28 melanoma, 112%.

`O=C1/C(=C/c2ccc(Cl)c(Cl)c2)CN(C(=O)CCN2CCC(=NO)CC2)C/C1=C\c1ccc(Cl)c(Cl)c1`: the growth in the assay with DU-145 prostate is -82.8% (active); in the assay with K-562 leukemia, -27% (active); with MALME-3M melanoma it was -81.7% (active); with MDA-MB-231 breast, -90.5% (active); in the assay with RXF 393 renal, -88.8% (active); in the assay on SF-268 CNS, -82.6% (active). For the same compound, the growth with SF-295 CNS is -88.5% (active); with SF-539 CNS it was -93.7% (active); with UACC-257 melanoma it was -85.5% (active); in the assay on M14 melanoma it was -49.7% (active); in the assay on HCT-15 colon, -88.3% (active); in the assay on HT29 colon it was -85.9% (active). Further, the growth with SNB-19 CNS was -96% (active); in the assay on U251 CNS, -93.4% (active); in the assay on PC-3 prostate it was -71.2% (active); with SK-MEL-5 melanoma, -93.7% (active); with UACC-62 melanoma, -92.3% (active); with LOX IMVI melanoma it was -90.6% (active). The growth in the assay on SK-MEL-28 melanoma was -92% (active).
